Drawing on PubChem BioAssay AID1063 (University of Pittsburgh Molecular Library Screening Center, 2008), this text covers inhibition for 100 molecules.

Among all 200,000 compounds or so, about 18,000 (9%) were called active. Many of the other results were omitted from the sample, so actives are more common in it than they were. Values without a mark were called inactive. Rule as the data show it: active = inhibition above about 50%; inactive = the rest.

The experiment is described as follows: antileishmanial activity against promastigotes – primary screen (AID 1063).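 Also: promastigotes grown with compound for 44 hours at 28 °C.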 The settings on record: Leishmania major promastigotes, resazurin fluorescence viability; at 10 µM; stronger effect = higher value. For orientation: Resazurin is reduced to fluorescent resorufin, in cell work by metabolically active cells.
For the molecule `Cc1ccc(-n2c(C)cc(/C=N\NC(=O)CC(=O)NC(C)C)c2C)cc1`, the inhibition was -3.17%. With `Fc1ccccc1/C=C1\CCCC2=C1Nc1ncnn1C2c1ccccc1F` (stereo not given), the inhibition is 98.9% (active). As to `CC(OC(=O)c1ccccc1N1C(=O)C2C3CCC(C3)C2C1=O)C(=O)c1ccccc1` (stereo not given), the inhibition is 32%. The figure for `CCC(=O)c1ccc(OCC(O)CN2CCN(c3cccc(C(F)(F)F)c3)CC2)cc1` (stereo not given) is 13.7%.

In the case of `CC(=O)c1c(C)[nH]c(C(=O)Nc2cc(S(=O)(=O)N(C)C)ccc2C)c1C`, the inhibition is -6.9%. The figure for `C/C(=N\NC(=O)c1cccc(N2CCCC2=O)c1)c1ccc(N)cc1` is -3.01%; for `C=CCn1c(CCNC(=O)c2ccccc2F)nnc1SCC(=O)Nc1ccc(OC)cc1` it is 3.89%. In the case of `O=C(CN1CCN(C2CCCCC2)CC1)Nc1ccccc1N1CCCCC1`, the inhibition is 10.2%. The figure for `O=C(NC1CC1)c1ccc(-c2ccccc2)cc1` is 6.37%. Under `Cc1noc(C)c1COc1cccc(C(=O)Nc2cccnc2)c1` stands 4.43%; under `CC1(C)CC(=O)C=C(N2CCOCC2)C1`, -0.57%; under `CCOC(=O)/C(=N\Nc1ccccc1[N+](=O)[O-])c1csc(Nc2ccccc2)n1`, 15.4%.

As to `CC(=O)NC(Cc1c[nH]c2ccccc12)C(=O)O` (stereo not given), the inhibition is -12.4%. Under `O=C(Nc1ccc(NC(=O)c2ccco2)c(Cl)c1)c1cccc([N+](=O)[O-])c1` stands -5.27%; under `CCOC(=O)N1CCN(Cc2nc3ccc([N+](=O)[O-])cc3c(=O)n2-c2cccc(OC)c2)CC1`, 8.07%; under `Cc1cccc(C)c1N1CCN(S(=O)(=O)N2CCCCC2)CC1`, 15.9%. Take `CCC(C)(NC(=O)c1ccccn1)C(=O)NC1CCCCC1` (stereo not given): the inhibition was 0.94%. Turning to `CCc1ccc(NC(=O)Cn2nc(C)c([N+](=O)[O-])c2C)cc1`, the inhibition was 6.59%. With `CCOCC(=O)Nc1ncc(S(=O)(=O)c2ccc([N+](=O)[O-])cc2)s1`, the inhibition is 20.7%. The figure for `O=C(CCCN1C(=O)c2cccc3cccc(c23)C1=O)N1CCN(Cc2ccc3c(c2)OCO3)CC1` is 53.9% (active); for `O=C(Nc1ccc(N2CCOCC2)cc1)c1ccc2c(c1)OCO2` it is -0.26%; for `O=C(c1ccccc1Oc1ccccc1)N1CCN(c2ccc(F)cc2)CC1` it is 10.2%. Under `COCC(C)NC(=O)COc1nncc2ccccc12` (stereo not given) stands 4.91%; under `C=CCN(C(=O)c1cc(C)cc(C)c1)C1(C(=O)Nc2ccccc2)CCN(C(C)C)CC1`, 6.23%; under `CCn1cc(-c2cc(C(=O)O)on2)c(C)n1`, -3.4%.

Regarding `O=C(c1cccc(S(=O)(=O)N2CCOCC2)c1)N1CCOCC1`, the inhibition is -2.4%. For the molecule `Cc1ccc(-c2ccc(/C=N/NC(=O)CN3CCOCC3)o2)cc1[N+](=O)[O-]`, the inhibition was 96.8% (active).

For the molecule `COCCN(CCOC)C(=S)Nc1ccccc1Cl`, the inhibition is -4.19%. Turning to `CCOc1ccc(C(=O)Nc2nccs2)cc1[N+](=O)[O-]`, the inhibition is 48.5%. Regarding `O=S(=O)(NC1CC1)c1ccc2c3c(cccc13)CC2`, the inhibition was 3.72%. As to `CC1CCCC(NC(=O)c2cccc(N3CCCC3=O)c2)C1C` (stereo not given), the inhibition was -7.83%. `CCOC(=O)CSc1nc2c(sc(=S)n2CCc2ccccc2)c(=O)n1Cc1ccco1`: the inhibition is 50.2% (active). The figure for `COc1cccc(NC(=S)NCCCN2CCOCC2)c1` is 1.1%; for `COc1cccc(NC(=O)CC2C(=O)NCCN2C(=S)Nc2ccc(F)cc2)c1` (stereo not given) it is -2.74%. Take `Cc1ccc(C(=O)NC(=S)NCc2cccnc2)cc1`: the inhibition was 2.7%. With `CCOC(=O)C1(CCOC)CCN(Cc2ccc(C(=O)OC)cc2)CC1`, the inhibition is 81.1% (active). Under `CC(=O)C1=C(C)NC(C)=C(C(C)=O)C1c1cn(-c2ccccc2)nc1-c1cccs1` stands 79.7% (active); under `O=C(CN1CCN(S(=O)(=O)/C=C/c2ccccc2)CC1)Nc1ccc(N2CCOCC2)cc1`, 7.17%; under `COc1ccc(OCC(=O)N2CCN(C(=O)COc3ccccc3)CC2)cc1`, -5.93%. The figure for `Cn1c(=O)cc(OCCCC(=O)N2CCN(Cc3ccc4c(c3)OCO4)CC2)c2ccccc21` is 11.9%. As for `COc1ccc(OCC(=O)Nc2ccc(N3CCC(C)CC3)cc2)cc1`, the inhibition was 8.72%. Under `CCOc1cc(NC(=S)NCCCN(C)C)c(OCC)cc1NC(=O)C1CC1` stands -0.62%; under `Cc1c(-c2cccc(Cl)c2)nc2ccccc2c1C(=O)OCC(=O)N(C)C1CCS(=O)(=O)C1` (stereo not given), 30.9%. Consider `CC(C)n1c(O)c(N=Nc2ccccn2)c2ccccc21`, for which the inhibition is 56.6% (active).

Consider `Cc1ccc(S(=O)(=O)N(Cc2ccc(Cl)cc2)c2ccccc2C(=O)NCc2cccnc2)cc1`, for which the inhibition is 93.2% (active). The figure for `CCc1nnc(NC(=O)CCC(=O)NCc2ccccc2OC)s1` is -6.69%. Consider `COc1ccc2c(c1OC)C(=O)OC2c1c(O)nc(SC)n(-c2ccccc2)c1=O` (stereo not given), for which the inhibition is -6.91%. With `C/C(=N\NC(=O)CSc1nc2ccccc2c(=O)n1-c1ccccc1C)c1cccs1`, the inhibition is 91% (active). Under `CCN1CCN(CCCCOc2ccccc2F)CC1` stands 47.3%; under `S=C(NCC1CCCO1)N1CCN(c2ccc(Cl)c(Cl)c2)CC1` (stereo not given), 17.8%. Under `CCOC(=O)c1[nH]cnc1C(=O)Nc1ccccc1C` stands 4.69%; under `CC12CCC(C(=O)N(c3cccc(Cl)c3)C1=O)C2(C)C` (stereo not given), -2.92%.

For `COc1cccc(C(=O)N2CCCC(CCC(=O)NCc3ccc(F)c(F)c3)C2)c1` (stereo not given), the inhibition is 6.37%. Under `Cc1ccnc(NS(=O)(=O)c2ccc(NC(=O)c3ccc(S(=O)(=O)N(C)C)cc3)cc2)n1` stands -6.03%.

As to `COC(=O)C1=C(Nc2ccc(C)cc2)C=C(C)C(C(=O)OC)C1c1ccc(F)cc1` (stereo not given), the inhibition is 52.4% (active). Under `CC(C)C(c1nnnn1C1CCCC1)N1CCN(c2ccccc2F)CC1` (stereo not given) stands 33%.

`O=C(c1cccc(C(=O)N2CCN(c3ccc(F)cc3)CC2)c1)N1CCN(c2ccc(F)cc2)CC1`: the inhibition is -10.6%.

In the case of `CCOC(=O)C1CCN(C(=O)c2ccccc2N(C)S(=O)(=O)c2ccccc2)CC1`, the inhibition is 53.4% (active). The figure for `CC(=O)N1C(C)c2ccccc2C(C)(C)CC12CCCCC2` (stereo not given) is 10.5%; for `Cc1nc2ccc(C(=O)N3CCN(c4ccccc4)CC3)cc2s1` it is -9.02%; for `C/C(=N\Nc1ncc(Cl)cc1Cl)c1cccs1` it is 19%. The figure for `CC(C)CC[n+]1ccn(C2=C([O-])c3ccccc3C(=O)/C2=N\S(=O)(=O)c2ccccc2)c1` is 77.1% (active); for `Cc1nc2ccccc2c(C)c1C(=O)c1ccc(F)cc1` it is -3.66%.

As to `CCOc1ccc2[nH]c(=O)c(C(c3nnnn3CCOC)N3CCOCC3)cc2c1` (stereo not given), the inhibition is -4.07%. In the case of `CC(=O)NC1=NN(C(C)=O)C(C)(c2ccc(C)cc2)S1` (stereo not given), the inhibition is 63.1% (active). As for `CC(=O)c1cccc(NC(=O)Nc2ccc(C)cc2)c1`, the inhibition is -3.66%. The figure for `Cc1cccc2cc(CN(Cc3nnnn3Cc3ccccc3)C3CCCC3)c(=O)[nH]c12` is 36.7%. The figure for `COc1ccccc1N(CC(=O)N1CCCCC1)S(=O)(=O)c1ccccc1` is -2.25%.

As to `Nc1cc(C(F)(F)F)ccc1N1CCOCC1`, the inhibition was 0.97%.

With `Cc1ccc(C(=O)Nc2cccc3ncccc23)cc1[N+](=O)[O-]`, the inhibition is 0.51%. Turning to `O=C(NC(=S)Nc1ccc(S(=O)(=O)Nc2ncccn2)cc1)c1cccc(Br)c1`, the inhibition is -8.62%. For `O=S(=O)(Nc1cc(S(=O)(=O)N2CCOCC2)ccc1N1CCCC1)c1cccs1`, the inhibition was -3.24%.

Regarding `CC1CCN(CCC(=O)Nc2ccccc2)CC1`, the inhibition was 18.3%.

In the case of `Cc1ccc(OCCCC(=O)N2CCOCC2)c(C)c1`, the inhibition was -2.9%. Under `COc1ccc(CCn2c(=N)c(C(=O)NCc3ccco3)cc3c(=O)n4cccc(C)c4nc32)cc1` stands 67.1% (active). As to `C(=N\Nc1ccc2ccccc2n1)/c1ccc2c(c1)OCO2`, the inhibition is 52.1% (active). Under `OCCC#Cc1ccc(CN2CCN(Cc3ccsc3)C(CCO)C2)cc1` (stereo not given) stands -0.59%; under `O=C(Nc1ccccc1)Nc1nc2ccccc2s1`, -0.32%. Under `COc1ccc(OC)c(C(=O)c2coc3ccc(OC)cc23)c1` stands 6.9%; under `CCc1ccc(-c2nn(-c3ccccc3)cc2CSC(=N)N)cc1`, 100% (active); under `Cc1nnc(SCC(=O)NCc2ccccc2)s1`, -9.92%. Under `CCOC(=O)C1(Cc2cccc(OC)c2)CCN(C(C)COC)CC1` (stereo not given) stands 2.55%.

Take `CC(=O)Nc1ccc(S(=O)(=O)Nc2nc(-c3ccc(C(C)(C)C)cc3)cs2)cc1`: the inhibition is 6.97%. With `O=c1cc(CN2CCN(c3cccc(Cl)c3)CC2)c2cc3c(cc2o1)CCCC3`, the inhibition is 5.66%. For the molecule `CCc1ccc(CN2C(=O)c3ccccc3C2C(=O)NCC2CCCO2)cc1` (stereo not given), the inhibition was 5.61%. Under `CCCCNC(=O)CCn1c(=O)c2ccccc2n(Cc2cc(C)ccc2C)c1=O` stands 58% (active); under `CCCCCCn1c(CN2CCCCC2)nc2c1c(=O)n(C)c(=O)n2C`, 6.89%. Under `CCC(CC)C(=O)N1CCN(c2cccc(C)c2C)CC1` stands -3.72%; under `Cn1c(=O)c2c(ncn2CCc2ccccc2)n(C)c1=O`, -0.5%.

As for `C=CCc1ccc(OCC(O)CN2CCN(Cc3ccccc3)CC2)c(OC)c1` (stereo not given), the inhibition is 87.8% (active). The figure for `O=C(Nc1cc(Cl)cc(Cl)c1)C(NCCCO)c1ccccc1` (stereo not given) is 10.6%; for `Cc1ccc(CN(Cc2cccnc2)C(=S)Nc2cccc(Cl)c2C)cc1` it is 21.5%; for `COc1cccc(C(=O)Nc2nc3ccc(S(C)(=O)=O)cc3s2)c1` it is 16%.

Turning to `CN1CCN(c2nc(Nc3ccc(O)cc3)nc3ccccc23)CC1`, the inhibition was 99.9% (active). On to `CCN(CC(=O)NCCc1ccccc1)S(=O)(=O)c1ccccc1`, for which the inhibition was 5.3%. Turning to `COc1ccc(CCNC(=O)COC(=O)Cc2cc(OC)c(OC)c(OC)c2)cc1`, the inhibition is -3.11%. Regarding `O=C(CC1C(=O)NCCN1CC(c1ccccc1)c1ccccc1)NCCc1cn[nH]c1` (stereo not given), the inhibition was -0.14%. Consider `N#CC1=C(SCc2ccccc2)NC(=O)C(C#N)C12CCCC2` (stereo not given), for which the inhibition was -9.59%. The figure for `O=C(N/N=C/c1sc(N2CCCCC2)nc1-c1cccs1)c1cccnc1` is 66.3% (active); for `Cc1nn(C)c(C)c1S(=O)(=O)N1CCC(CO)(Cc2ccc(Cl)cc2)CC1` it is 2.5%.

The term inhibition denotes the drop in the measured response relative to a control, in per cent.
